Calls of active or inactive are those of the source. The calls were made as follows: active = hit-call score of the fitted dose curve at least 0.9, where 1 is the maximum; inactive = score below 0.9.
What was measured:
[1] = ATG_EGR_CIS: Attagene CIS-FACTORIAL HepG2 Assay for human Early Growth Response 1 (EGR1) (AID 2282938); conditions: HepG2 Attagene CIS-FACTORIAL EGR reporter mRNA; actives raise or lower the signal
Method in brief: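 After 24 h compound exposure, RNA from reporter-transfected HepG2 cells was reverse-transcribed, PCR-amplified, fluorescently labelled and resolved by capillary electrophoresis. EGR1 reporter transcript changes, up or down, were fitted against DMSO, reflecting endogenous transcription-factor activity.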

[2] = ATG_M_19_CIS: Attagene CIS-FACTORIAL HepG2 Assay for M19 Transcription Factor (Internal Marker) (AID 2282939); conditions: HepG2 Attagene CIS-FACTORIAL M19 internal marker reporter; actives raise or lower the signal
Method in brief: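 In this multiplexed cell assay, transiently transfected HepG2 reporter units report endogenous transcription-factor activity; after 24 hours of treatment, labelled reporter cDNA fragments are quantified by capillary electrophoresis and fitted bidirectionally against DMSO.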

[3] = ATG_ERE_CIS: Attagene CIS-FACTORIAL HepG2 Assay for Estrogen Response Element (ERE) (AID 2282940); conditions: HepG2 ERE cis-reporter, Attagene RNA transcript; actives raise or lower the signal
Method in brief: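 Measuring endogenous transcription factor output, the assay doses transfected HepG2 cells for 24 hours and quantifies reporter transcripts by fluorescent RT-PCR and capillary electrophoresis, with DMSO as baseline.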

[4] = ATG_Ets_CIS: Attagene CIS-FACTORIAL HepG2 Assay for human Erythroblast Transformation Specific (ETS) (AID 2282941); conditions: HepG2 ETS cis-reporter transcription; AC50: actives raise or lower the signal unless noted; outcome: actives raise or lower the signal unless noted
Method in brief: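 After transient cis-reporter transfection, HepG2 cells receive test chemical for 24 h. Reporter mRNA levels, measured by RT-PCR and capillary electrophoresis fluorescence, are analysed bidirectionally relative to the DMSO baseline.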

[5] = molecular target: Hepatocyte nuclear factor 3-beta (Homo sapiens) (UniProt Q9Y261); test: ATG_FoxA2_CIS: Attagene CIS-FACTORIAL HepG2 Assay for human Forkhead box A2 (FOXA2) (AID 2282942); conditions: HepG2 cis-reporter transcription factor activity, 24 h; actives raise or lower the signal
Hepatocyte nuclear factor 3-beta (Homo sapiens), sequence (Q9Y261 whole entry, looked up): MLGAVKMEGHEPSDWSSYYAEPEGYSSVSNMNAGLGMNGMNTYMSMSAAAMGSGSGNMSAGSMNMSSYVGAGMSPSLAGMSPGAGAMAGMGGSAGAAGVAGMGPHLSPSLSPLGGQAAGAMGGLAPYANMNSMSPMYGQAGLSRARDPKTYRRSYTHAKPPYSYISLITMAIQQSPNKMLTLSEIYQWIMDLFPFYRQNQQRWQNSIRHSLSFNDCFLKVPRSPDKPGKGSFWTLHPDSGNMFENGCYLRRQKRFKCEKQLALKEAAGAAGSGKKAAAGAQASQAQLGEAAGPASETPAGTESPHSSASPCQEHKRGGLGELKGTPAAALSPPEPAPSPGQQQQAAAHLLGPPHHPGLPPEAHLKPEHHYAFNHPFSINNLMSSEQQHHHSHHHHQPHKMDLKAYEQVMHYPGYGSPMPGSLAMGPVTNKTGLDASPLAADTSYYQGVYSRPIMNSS
Method in brief: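 Endogenous transcription factor activity is captured via cis-element-driven reporter transcripts in transfected HepG2. Total RNA taken at 24 h post-dosing; labelled RT-PCR products resolved by capillary electrophoresis. Gain or loss fitted versus DMSO.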

[6] = ATG_FoxO_CIS: Attagene CIS-FACTORIAL HepG2 Assay for human Forkhead box O (FoxO) (AID 2282943); conditions: HepG2 Attagene cis-reporter, FoxO element, mRNA; actives raise or lower the signal
Method in brief: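 Values reflect reporter mRNA induction or loss in HepG2 cells 24 h post-dosing, fitted bidirectionally with DMSO as negative control and baseline. Detection used RT-PCR and fluorescence capillary electrophoresis.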

[7] = ATG_GATA_CIS: Attagene CIS-FACTORIAL HepG2 Assay for human GATA Binding Protein (AID 2282944); conditions: HepG2 GATA cis-element reporter, Attagene multiplex mRNA; actives raise or lower the signal
Method in brief: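 Measures endogenous transcription factor-driven reporter mRNA in HepG2 cells transiently carrying cis-regulated constructs. 24 h dosing; RNA via oligo(dT) reverse transcription, PCR, HpaI digestion, capillary electrophoresis; fitted relative to DMSO.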

[8] = ATG_GLI_CIS: Attagene CIS-FACTORIAL HepG2 Assay for human Zinc Finger Protein GLI1 (AID 2282945); conditions: HepG2, Attagene cis-factorial reporter mRNA, GLI element; actives raise or lower the signal
Method in brief: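 HepG2 cells transiently transfected with cis-promoter multiplexed reporter units report endogenous transcription factor activity. After 24 h chemical exposure, reporter mRNA was quantified by RT-PCR, 6-FAM labelling, HpaI digestion and capillary electrophoresis, with bidirectional fitting against DMSO.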

[9] = molecular target: Bile acid receptor (Homo sapiens) (UniProt Q96RI1); test: ATG_IR1_CIS: Attagene CIS-FACTORIAL HepG2 Assay for human Nuclear Receptor Subfamily 1 Group H Member 4 (NR1H4), IR1 submotif (AID 2282946); conditions: IR1 reporter transcription, actives raise or lower the signal
Bile acid receptor (Homo sapiens), sequence (Q96RI1 whole entry, looked up): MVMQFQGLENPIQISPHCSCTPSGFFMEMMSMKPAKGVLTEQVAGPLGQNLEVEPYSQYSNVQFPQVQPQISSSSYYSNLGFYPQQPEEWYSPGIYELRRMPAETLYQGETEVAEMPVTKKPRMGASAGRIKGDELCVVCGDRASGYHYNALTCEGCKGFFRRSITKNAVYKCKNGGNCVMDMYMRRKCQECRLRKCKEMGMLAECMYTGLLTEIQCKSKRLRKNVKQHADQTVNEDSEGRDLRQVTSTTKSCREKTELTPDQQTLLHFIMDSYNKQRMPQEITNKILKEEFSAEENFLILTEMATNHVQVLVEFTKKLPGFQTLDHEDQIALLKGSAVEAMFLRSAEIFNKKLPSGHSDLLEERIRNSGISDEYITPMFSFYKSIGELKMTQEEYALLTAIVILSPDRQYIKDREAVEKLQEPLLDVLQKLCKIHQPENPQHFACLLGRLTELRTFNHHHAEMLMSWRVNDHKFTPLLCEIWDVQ
Method in brief: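 Transient MRTU transfection, HepG2; 24 h dosing; RNA → RT-PCR → 6-FAM primer extension → HpaI digest → capillary electrophoresis fluorescence. Gain/loss of signal fitted relative to DMSO.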

[10] = ATG_GRE_CIS: Attagene CIS-FACTORIAL HepG2 Assay for human Glucocorticoid Response Elements (GRE) (AID 2282947); conditions: HepG2 GRE cis-reporter, Attagene multiplex mRNA; AC50: actives raise or lower the signal unless noted; outcome: actives raise or lower the signal unless noted
Method in brief: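 HepG2 cells transiently transfected with multiple cis-promoter reporter units measure endogenous TF activity; 24 h compound exposure. Reporter mRNA quantified by RT-PCR, FAM labelling, HpaI digestion and capillary electrophoresis; bidirectional fit vs DMSO baseline.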

[11] = ATG_ISRE_CIS: Attagene CIS-FACTORIAL HepG2 Assay for human Interferon Regulatory Factor 1 (IRF1) binding to an Interferon-Stimulated Response Element (ISRE) (AID 2282948); conditions: HepG2 ISRE cis-reporter (Attagene), mRNA transcription readout; actives raise or lower the signal
Method in brief: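 Quantitation relies on labelled RT-PCR fragments separated by capillary electrophoresis. Human HepG2 cells bearing cis-promoter reporter constructs were treated 24 h; DMSO served as baseline for bidirectional fitting.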

[12] = ATG_M_32_CIS: Attagene CIS-FACTORIAL HepG2 Assay for M32 Transcription Factor (Internal Marker) (AID 2282949); conditions: HepG2 Attagene cis-factorial M32 reporter, mRNA; actives raise or lower the signal;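 also: background control marker of the multiplexed CIS panel rather than a real target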
Method in brief: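 Following 24 h chemical exposure of HepG2 cells transiently expressing cis-promoter reporter constructs, reporter transcript levels were determined by RT-PCR with fluorescent labelling and capillary electrophoresis, then fitted bidirectionally against DMSO.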

[13] = ATG_M_06_CIS: Attagene CIS-FACTORIAL HepG2 Assay for M06 Transcription Factor (Internal Marker) (AID 2282950); conditions: HepG2 Attagene CIS-FACTORIAL M06 internal marker reporter; actives raise or lower the signal
Method in brief: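 One of many multiplexed endpoints: HepG2 reporter mRNA after 24 h dosing, detected by RT-PCR and capillary electrophoresis fluorescence; gain or loss of signal analysed against DMSO.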

[14] = molecular target: Hypoxia-inducible factor 1-alpha (Homo sapiens) (UniProt Q16665); test: ATG_HIF1a_CIS: Attagene CIS-FACTORIAL HepG2 Assay for human Hypoxia Inducible Factor 1 (HIF1A) (AID 2282951); conditions: HepG2 Attagene cis-factorial HIF1a reporter transcription; actives raise or lower the signal
Hypoxia-inducible factor 1-alpha (Homo sapiens), sequence (Q16665 whole entry, looked up): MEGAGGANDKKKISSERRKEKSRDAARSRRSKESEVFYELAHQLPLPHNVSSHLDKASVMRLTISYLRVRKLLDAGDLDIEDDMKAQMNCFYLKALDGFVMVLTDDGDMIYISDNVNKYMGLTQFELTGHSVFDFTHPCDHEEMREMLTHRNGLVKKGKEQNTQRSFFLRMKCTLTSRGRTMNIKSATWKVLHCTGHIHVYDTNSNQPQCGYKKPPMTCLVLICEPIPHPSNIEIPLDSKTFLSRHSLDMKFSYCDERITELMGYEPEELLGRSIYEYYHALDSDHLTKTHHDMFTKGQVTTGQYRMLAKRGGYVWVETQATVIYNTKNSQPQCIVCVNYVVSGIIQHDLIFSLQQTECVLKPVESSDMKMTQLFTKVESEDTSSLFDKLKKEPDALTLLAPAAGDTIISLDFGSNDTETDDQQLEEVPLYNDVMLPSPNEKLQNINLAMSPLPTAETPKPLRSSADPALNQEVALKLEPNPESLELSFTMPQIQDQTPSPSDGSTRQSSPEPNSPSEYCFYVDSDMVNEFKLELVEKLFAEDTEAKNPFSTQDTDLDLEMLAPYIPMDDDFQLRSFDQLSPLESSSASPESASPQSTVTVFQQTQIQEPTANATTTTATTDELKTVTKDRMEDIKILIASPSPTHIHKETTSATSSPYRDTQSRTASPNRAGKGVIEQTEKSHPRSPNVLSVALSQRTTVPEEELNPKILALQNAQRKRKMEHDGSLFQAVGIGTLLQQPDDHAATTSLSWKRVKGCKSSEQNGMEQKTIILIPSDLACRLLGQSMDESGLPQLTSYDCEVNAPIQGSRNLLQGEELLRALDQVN
Method in brief: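 Activity is fitted in both directions relative to DMSO. Reporter transcripts are read by RT-PCR, fluorescent primer extension and capillary electrophoresis after 24 h chemical treatment. The cells are HepG2 carrying transiently transfected cis-element-driven reporter units responding to endogenous factors.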

[15] = molecular target: Hepatocyte nuclear factor 6 (Homo sapiens) (UniProt Q9UBC0); test: ATG_HNF6_CIS: Attagene CIS-FACTORIAL HepG2 Assay for human Hepatocyte Nuclear Factor 6 (HNF6) (AID 2282952); conditions: HepG2 Attagene cis-factorial HNF6 reporter transcription; actives raise or lower the signal
Hepatocyte nuclear factor 6 (Homo sapiens), sequence (Q9UBC0 whole entry, looked up, the tested form may be a part): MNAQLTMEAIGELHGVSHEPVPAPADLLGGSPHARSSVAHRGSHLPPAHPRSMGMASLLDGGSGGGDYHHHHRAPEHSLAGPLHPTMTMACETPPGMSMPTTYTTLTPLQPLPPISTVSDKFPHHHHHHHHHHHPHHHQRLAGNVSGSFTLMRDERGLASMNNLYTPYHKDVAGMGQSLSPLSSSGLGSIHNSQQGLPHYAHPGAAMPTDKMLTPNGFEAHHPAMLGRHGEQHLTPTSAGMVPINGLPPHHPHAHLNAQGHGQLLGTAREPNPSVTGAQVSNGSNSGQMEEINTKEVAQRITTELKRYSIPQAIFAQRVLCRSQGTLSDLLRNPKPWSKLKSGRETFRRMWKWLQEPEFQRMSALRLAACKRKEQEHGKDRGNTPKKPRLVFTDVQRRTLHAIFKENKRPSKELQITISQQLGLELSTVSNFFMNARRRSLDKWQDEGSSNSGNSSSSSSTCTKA
Method in brief: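 Reporter mRNA induction or loss in HepG2 after 24 h exposure; transient cis-MRTU transfection; fragments quantified by capillary electrophoresis; bidirectional analysis, DMSO as negative control.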

[16] = molecular target: Heat shock factor protein 1 (Homo sapiens) (UniProt Q00613); test: ATG_HSE_CIS: Attagene CIS-FACTORIAL HepG2 Assay for human Heat Shock Transcription Factor 1 (HSE) (AID 2282953); conditions: HepG2 HSE cis-reporter, Attagene RNA transcription; actives raise or lower the signal
Heat shock factor protein 1 (Homo sapiens), sequence (Q00613 whole entry, looked up): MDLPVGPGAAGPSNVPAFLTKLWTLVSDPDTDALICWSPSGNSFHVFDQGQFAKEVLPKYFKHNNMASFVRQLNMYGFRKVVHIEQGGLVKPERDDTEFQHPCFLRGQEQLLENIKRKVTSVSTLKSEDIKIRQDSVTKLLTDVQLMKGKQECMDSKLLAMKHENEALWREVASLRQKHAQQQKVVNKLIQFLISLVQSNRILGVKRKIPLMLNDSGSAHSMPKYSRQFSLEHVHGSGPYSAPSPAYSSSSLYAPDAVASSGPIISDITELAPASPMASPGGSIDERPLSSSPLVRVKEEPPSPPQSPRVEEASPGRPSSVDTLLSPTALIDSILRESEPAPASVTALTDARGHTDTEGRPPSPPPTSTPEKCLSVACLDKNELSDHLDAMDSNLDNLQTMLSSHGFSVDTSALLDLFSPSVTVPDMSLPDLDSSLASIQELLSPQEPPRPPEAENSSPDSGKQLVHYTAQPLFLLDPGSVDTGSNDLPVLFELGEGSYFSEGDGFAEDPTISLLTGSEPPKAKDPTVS
Method in brief: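 Using HepG2 with transfected cis-driven reporter constructs, compound effects on endogenous factor activity are scored as reporter mRNA change at 24 h. Detection: RT-PCR, HpaI digestion, capillary electrophoresis; bidirectional fitting to DMSO.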

[17] = ATG_MRE_CIS: Attagene CIS-FACTORIAL HepG2 Assay for human Metal Responsive Element (MRE) (AID 2282954); conditions: HepG2 MRE cis-reporter transcription, Attagene multiplex; actives raise or lower the signal
Method in brief: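 HepG2 cells transiently transfected with multiple cis-element reporter units measure endogenous MTF1-driven transcription. After 24 h compound exposure, reporter mRNA is quantified by RT-PCR with 6-FAM labelling, HpaI digestion and capillary electrophoresis; bidirectional fits versus DMSO.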

[18] = ATG_PBREM_CIS: Attagene CIS-FACTORIAL HepG2 Assay for human Phenobarbital-responsive Enhancer Module (PBREM) (AID 2282955); conditions: HepG2 PBREM cis-reporter, Attagene multiplexed transcription; actives raise or lower the signal
Method in brief: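 Endogenous transcription factor activity was read from reporter transcripts in transiently transfected human HepG2 liver cells after 24 h dosing. RT-PCR products were fluorescently labelled, HpaI-cut and sized by capillary electrophoresis; activity fitted bidirectionally against DMSO baseline.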

[19] = molecular target: Paired box protein Pax-6 (Homo sapiens) (UniProt P26367); test: ATG_Pax6_CIS: Attagene CIS-FACTORIAL HepG2 Assay for human Paired Box 6 (PAX6) (AID 2282956); conditions: HepG2 CIS-FACTORIAL PAX6 reporter transcription, RNA readout; actives raise or lower the signal
Paired box protein Pax-6 (Homo sapiens), sequence (P26367 whole entry, looked up): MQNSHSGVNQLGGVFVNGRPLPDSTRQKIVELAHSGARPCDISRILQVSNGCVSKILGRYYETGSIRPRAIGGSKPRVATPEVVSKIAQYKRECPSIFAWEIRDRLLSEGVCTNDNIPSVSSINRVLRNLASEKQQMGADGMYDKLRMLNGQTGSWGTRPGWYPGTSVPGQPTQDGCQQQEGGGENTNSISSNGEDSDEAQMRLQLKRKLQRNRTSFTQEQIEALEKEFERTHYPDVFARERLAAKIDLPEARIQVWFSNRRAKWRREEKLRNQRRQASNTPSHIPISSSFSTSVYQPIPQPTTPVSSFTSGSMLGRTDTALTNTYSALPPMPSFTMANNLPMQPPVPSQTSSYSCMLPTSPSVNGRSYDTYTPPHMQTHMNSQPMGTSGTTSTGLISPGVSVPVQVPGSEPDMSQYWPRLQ
Method in brief: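 After twenty-four hours of chemical exposure, transfected HepG2 cells are harvested for RNA. Cis-promoter reporter transcripts are amplified, fluorescently labelled and sized by capillary electrophoresis, with gain and loss of signal scored against DMSO.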

[20] = ATG_PXRE_CIS: Attagene CIS-FACTORIAL HepG2 Assay for human Pregnane X Receptor Element (PXRE) (AID 2282957); conditions: HepG2 Attagene CIS-FACTORIAL PXRE reporter, mRNA; actives raise or lower the signal
Method in brief: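 Transiently transfected HepG2 cells were dosed and incubated for 24 h. RNA was then isolated, DNase-treated, reverse-transcribed and reporter sequences amplified. Labeled, HpaI-digested fragments were quantified by capillary electrophoresis against DMSO.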

Measured: AC50

CCCCC(CC)C(=O)OCCOCCOCCOCCOC(=O)C(CC)CCCC (stereo not given)
active: [18] 27.6 µM | [20] 27.5 µM
inactive: all other assays above

O=C(C=C(O)C(F)(F)F)C(F)(F)F
active: [20] 99 µM
not listed: [11] | [18]
inactive: all other assays above

CCCCCCCCC(C)=O
not listed: [15] | [16]
inactive: all other assays above

C[N+](C)(CCCNS(=O)(=O)CCC(F)(F)C(F)(F)C(F)(F)C(F)(F)C(F)(F)C(F)(F)F)CC(=O)[O-]
active: [3] 0.0122 µM | [20] 0.00267 µM
not listed: [15]
inactive: all other assays above
